Assay outcomes as filed in PubChem BioAssay.
LANA-H2A inh: blocks KSHV LANA binding to histone H2A/H2B; cell-free LANA-H2A/H2B peptide, fluorescence polarization; inhibition, % (no concentration beside the values); 320,000 tested, 0.6% active; in the data active means inhibition mostly above about 10%, no sharp cut-off; inactive means mostly below about 6.7%
Target sequence (Q9QR71 whole entry, looked up): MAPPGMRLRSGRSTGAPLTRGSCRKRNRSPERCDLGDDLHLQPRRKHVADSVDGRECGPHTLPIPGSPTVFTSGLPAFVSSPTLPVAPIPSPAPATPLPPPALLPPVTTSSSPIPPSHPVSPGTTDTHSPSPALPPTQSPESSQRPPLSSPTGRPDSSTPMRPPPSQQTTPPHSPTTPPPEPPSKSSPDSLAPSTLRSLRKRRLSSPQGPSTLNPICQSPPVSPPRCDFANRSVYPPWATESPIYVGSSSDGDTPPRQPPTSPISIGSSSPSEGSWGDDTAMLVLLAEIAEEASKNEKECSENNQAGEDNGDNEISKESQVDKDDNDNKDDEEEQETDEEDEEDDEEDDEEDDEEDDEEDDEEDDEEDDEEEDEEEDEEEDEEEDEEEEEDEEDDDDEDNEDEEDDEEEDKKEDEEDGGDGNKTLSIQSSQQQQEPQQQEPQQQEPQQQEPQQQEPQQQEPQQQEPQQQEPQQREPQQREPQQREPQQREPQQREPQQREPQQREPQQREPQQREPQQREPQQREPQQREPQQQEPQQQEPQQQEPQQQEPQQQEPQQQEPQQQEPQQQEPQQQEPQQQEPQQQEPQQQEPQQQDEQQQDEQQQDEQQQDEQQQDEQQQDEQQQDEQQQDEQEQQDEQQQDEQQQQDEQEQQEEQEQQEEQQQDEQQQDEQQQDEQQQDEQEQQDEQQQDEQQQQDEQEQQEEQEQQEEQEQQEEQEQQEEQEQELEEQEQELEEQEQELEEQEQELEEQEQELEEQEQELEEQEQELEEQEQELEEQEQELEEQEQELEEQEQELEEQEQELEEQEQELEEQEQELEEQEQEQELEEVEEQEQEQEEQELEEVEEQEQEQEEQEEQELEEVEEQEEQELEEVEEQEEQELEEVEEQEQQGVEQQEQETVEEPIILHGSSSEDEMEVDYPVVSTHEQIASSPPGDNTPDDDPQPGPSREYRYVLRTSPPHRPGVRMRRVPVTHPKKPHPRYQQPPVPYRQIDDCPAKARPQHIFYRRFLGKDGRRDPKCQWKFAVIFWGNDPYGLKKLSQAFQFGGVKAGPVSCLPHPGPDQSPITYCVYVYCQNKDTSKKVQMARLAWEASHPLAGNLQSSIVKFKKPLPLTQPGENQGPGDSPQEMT
IDE inh: inhibits human insulin-degrading enzyme in HEK cells; inhibition, % at 5.59 µM; 320,000 tested, 0.41% active; P14735; FAbetaB cleavage, fluorescence polarization;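 active means percent inhibition above the average of all tested compounds plus 3 SD, set per screening campaign, cut at about 16% in these data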;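 further: IDE supplied by intact live HEK cells; FP after avidin binding of uncleaved biotin substrate so inhibition keeps polarization high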
HDAC3 inh: blocks human histone deacetylase 3. O15379. recombinant HDAC3, fluorogenic peptide/trypsin coupled, fluorescence. inhibition, % at 8.3 µM. 320,000 tested, 0.15% active. AID 2718; in the data active means inhibition above about 26%, passing the limit was not always enough; inconclusive means no clear call, values can overlap the other calls
SUMO Mot1 rescue: blocks SUMOylation pathway, rescuing yeast Mot1-301 growth | 320,000 tested, 1% active | S. cerevisiae Mot1-301 growth rescue, ATP luminescence, 38.5C; percent above DMSO median, 100 means doubled | growth rescue, % at 18.8 µM;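 active means every valid replicate shows activation above 250% relative to neutral control wells; inactive means the rest, any valid replicate at or below 250%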
IDE cell activ: IDE (human) activation, cell-based; AID 493087; HEK cells, FAbeta-B cleavage, fluorescence polarization; 0% vehicle, 100% cell-free pure enzyme wells; activation, % at 5.96 µM; 340,000 tested, 0.073% active;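 active means activation above the mean of all tested compounds plus 3 SD, set per screening campaign, cut at about 17% in these data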
Large screens that a line does not name were inactive; ! = not confirmed by another sample. The list is not random: actives were taken first. Their share in the collection is about 2.1%.

Cc1noc(C)c1C(=O)OCC(=O)c1c[nH]c2ccccc12	none
Cc1ccccc1OCCC(=O)OCC(=O)NCCNC(=O)COC(=O)CCOc1ccccc1C	none
CCCC(C(=O)O)N1C(=O)/C(=C/c2cccn2C)SC1=S (stereo not given)	none
O=C(NC(=S)Nc1ccc(F)c([N+](=O)[O-])c1)c1ccccc1F	none
COc1ccc(Cl)cc1NC(=O)C/C(C)=N/NC(=O)C(=O)NCc1ccccc1	LANA-H2A inh 15
CCOC(=O)c1ccc(N=c2scc(C)n2CC)cc1	LANA-H2A inh 43
COc1ccc(N2C(=O)CSC2c2ccccc2[N+](=O)[O-])cc1 (stereo not given)	LANA-H2A inh active
O=C(NNS(=O)(=O)c1ccccc1)c1cccs1	none (no result: LANA-H2A inh, HDAC3 inh)
CCOC(=O)C1CCN(C(=O)Cn2cnc3sc(C)c(S(=O)(=O)N4CCCCC4)c3c2=O)CC1	LANA-H2A inh 16
O=C(Nc1ccccc1)OCc1cc(-c2ccccc2Cl)on1	LANA-H2A inh 31
CN(CCO)c1ccc(-c2n[nH]c(=O)c3ccccc23)cc1[N+](=O)[O-]	none (no result: IDE inh)
CC[C@@]1(C(=O)OC)N[C@H](CN(C)S(=O)(=O)c2ccc(-c3ccccc3)cc2)[C@@H]2C(=O)N(C)C(=O)[C@@H]21	none
O=C(CN(C(=O)c1csnn1)c1cccc2ccccc12)NCc1ccccc1	none
O=C(CSc1ccc2nnc(-c3cccnc3)n2n1)Nc1ccc(F)cc1	LANA-H2A inh 31
O=C(/C=C/c1cccc([N+](=O)[O-])c1)Nc1ccc(NC(=O)c2cccs2)cc1	SUMO Mot1 rescue 474 (no result: LANA-H2A inh, HDAC3 inh)
CC(=O)c1sc(NC(=O)CN2C(=O)C3CC=CCC3C2=O)nc1-c1ccccc1 (stereo not given)	none (no result: LANA-H2A inh, HDAC3 inh)
CN(C(=O)c1cccc(NC(=O)C2CCN(C(=O)OC(C)(C)C)CC2)c1)C1CCCCC1	none
CCOC(=O)C1(Cc2cccc(Cl)c2)CCCN(C(=O)c2ccoc2C)C1 (stereo not given)	LANA-H2A inh 95 (no result: IDE inh)
CC1=Cc2ccccc2C(C#N)N1C(=O)c1ccccc1 (stereo not given)	none
CCNC(=O)COC(=O)c1cc(C)n(-c2ccccc2)c1C	none
O=C(NC1CCCC1)c1cnn2c(C(F)(F)F)cc(-c3ccc4c(c3)OCO4)nc12	IDE cell activ 19
O=C(CCc1nnc(CCC2CCCCC2)o1)NCCn1cccn1	LANA-H2A inh 15
CN(C)S(=O)(=O)c1cccc(NC(=O)Cc2ccc(Cl)cc2)c1	none
O=C(O)c1cccc(S(=O)(=O)Nc2ccc3c(c2)OCO3)c1	none
CCOC(=O)C1=C(C)NC(C)=C(C(=O)OCC)C1C(=O)OCC(=O)N(C)C1CCS(=O)(=O)C1 (stereo not given)	LANA-H2A inh 20
O=S(=O)(c1ccc(S(=O)(=O)N2CCN(C/C=C/c3ccccc3)CC2)cc1)N1CCCC1	SUMO Mot1 rescue 295
Cc1ccc(N=Nc2c(O)ccc3n[nH]nc23)cc1	IDE cell activ 55 (no result: IDE inh)
COc1ccccc1-n1cccc1C=O	SUMO Mot1 rescue 659
CCN(C[C@H]1N[C@@](C)(C(=O)OC)[C@H]2C(=O)N(Cc3ccccc3)C(=O)[C@@H]12)C(=O)Nc1ccc(Cl)cc1	none
CN(C)c1ccc(NC2=C([N+](=O)[O-])CS(=O)(=O)C2)cc1	none
O=C(/C=C/c1ccco1)NC1CCCC1	SUMO Mot1 rescue 693
NC(=O)C1CCCN(Cc2c(C(=O)N3CCc4ccccc4C3)nc3ccc(Cl)cn23)C1 (stereo not given)	LANA-H2A inh 99
N#CCSc1nc2c(cc1C#N)CCCCCC2	none
CC(OC(=O)c1ncc(Cl)c(Cl)c1Cl)C(=O)NC1(C#N)CCCCC1 (stereo not given)	none
Cc1c(Cl)cccc1NS(=O)(=O)c1cccc2nsnc12	none
Cc1nc([N+](=O)[O-])cn1Cc1cccc2ccccc12	none
Cc1cc(C)c(S(=O)(=O)c2ccc(C(C)(C)C)cc2)c(Cl)n1	none
O=C(O)C1CCN(C(=O)CSc2nc3ccccc3c(=O)n2Cc2ccccc2)CC1	none
O=C(c1ccc(N2CCCC2)c([N+](=O)[O-])c1)N1CCN(S(=O)(=O)c2ccccc2)CC1	none (no result: LANA-H2A inh, IDE inh, HDAC3 inh, SUMO Mot1 rescue)
N#Cc1c(C(F)(F)F)cc(-c2ccc(F)cc2)[nH]c1=O	none
c1ccc(COc2ccc(OCCCN3CCCC3)cc2)cc1	none
Clc1ccc(-c2ccnc3nc(N4CCOCC4)nn23)c(Cl)c1	none (no result: LANA-H2A inh, IDE inh, HDAC3 inh, SUMO Mot1 rescue)
COc1ccc(S(=O)(=O)N2CCN(C(=O)COc3ccc4c(C)cc(=O)oc4c3)CC2)cc1	none (no result: IDE inh, HDAC3 inh, IDE cell activ)
CN(C)S(=O)(=O)c1cccc(NC(=O)CCc2c[nH]c3ccccc23)c1	LANA-H2A inh active
